Measurements published in PubChem BioAssay (NCATS).
“And” between values parts separate entries of the source, which are not always exact repeats. Identical values can stand only once. Records with an inconclusive call do not appear. The source made the active and inactive calls. The call rests on the fitted dose curve; in most records, active means well fitted curve in the direction sought with a large enough effect; inconclusive means small, poorly fitted or top-dose-only effect, or another doubt; inactive means no such curve, though single readings can be large or run the other way.

Assay: qHTS Assay for Identifying Gametocytocidal Compounds (AID 743244);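 further: actives lower the fluorescent signal which means gametocytes are killed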
Conditions: P. falciparum 3D7 stage III-V gametocytes, alamarBlue, 72 h; max response: hits give low values
Method in brief: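 3D7 gametocytes, stages III–V, 20,000/well; cpd 72 h, 37 °C/5% CO2; + alamarBlue 24 h; fluor. Ex 525/Em 598.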
On the % scale 0 is the no-effect control and ±100 the full control effect.

| Compound | max response |
| --- | --- |
| CC(/C=C/C=C(\C)C(=O)O[C@@H]1O[C@H](CO[C@@H]2O[C@H](CO)[C@@H](O)[C@H](O)[C@H]2O)[C@@H](O)[C@H](O)[C@H]1O)=C\C=C\C=C(C)\C=C\C=C(/C)C(=O)O[C@@H]1O[C@H](CO[C@@H]2O[C@H](CO)[C@@H](O)[C@H](O)[C@H]2O)[C@@H](O)[C@H](O)[C@H]1O | 5.1% (inactive) |
| C=CC[N@@+]12CC[C@@]34c5ccccc5N5/C=C6/[C@H]7C[C@H]8[C@@]9(CC[N@@+]8(CC=C)C/C7=C/CO)c7ccccc7N(/C=C(/[C@@H](C[C@@H]31)/C(=C\CO)C2)[C@H]54)[C@@H]69 | 4.55% (inactive) |
| CC(=C\c1ccccc1)/C=C1/SC(=S)N(CC(=O)O)C1=O | 8.93% (inactive) |
| O=P(O)(O)OP(=O)(O)O | 2.77% (inactive) |
| O=C(NNCS(=O)(=O)O)c1ccncc1 | -7.51% (inactive) |
| C=C1c2c(Cl)ccc(O)c2C(O)=C2C(=O)[C@]3(O)C(O)=C(C(N)=O)C(=O)[C@@H](N(C)C)[C@@H]3[C@@H](O)[C@H]12 | 2.94% (inactive) |
| COc1ccc(C(=O)CCC(=O)O)c2ccccc12 | -11.7% (inactive) |
| CCCCC(CC)CCC(CC(C)C)OS(=O)(=O)O (stereo not drawn) | 17.4% (inactive) and 3.69% (inactive) |
| FC(F)(F)COCC(F)(F)F | 3.82% (inactive) |
| Cc1c(Cl)cccc1Nc1ncccc1C(=O)O | -5.77% (inactive) |
| CC(=O)Nc1ccc(OC(=O)c2ccccc2O)cc1 | -4.48% (inactive) |
| O=C(CO)[C@@H](O)[C@H](O)[C@@H](O)C(=O)O | 23.9% (inactive) |
| CC(C)(C)NCC(O)c1ccc(O)c(CO)n1 (stereo not drawn) | 6.55% (inactive) |
| COC(=O)CC[C@H](N)C(=O)O | -4.69% (inactive) |
| O=C(NNCNNC(=O)c1ccncc1)c1ccncc1 | 16.9% (inactive) |
| C=CC1=C(C(=O)O)N2C(=O)[C@@H](NC(=O)/C(=N/OCC(=O)O)c3csc(N)n3)[C@H]2SC1 (stereo in doubt) | -1.34% (inactive) |
| Nc1nc2c(c(=O)[nH]1)N(C=O)C(CNc1ccc(C(=O)N[C@@H](CCC(=O)O)C(=O)O)cc1)CN2 (stereo partly drawn) | 8.32% (inactive) |
| CC(C)CCC[C@@H](C)[C@H]1CC(=O)C2=C3CC[C@H]4C[C@@H](O)CC[C@]4(C)[C@H]3CC[C@@]21C | 5.28% (inactive) |
| CC(=O)[C@@]1(O)CC[C@H]2[C@@H]3C=C(Cl)C4=CC(=O)[C@@H]5C[C@@H]5[C@]4(C)[C@H]3CC[C@@]21C | 3.29% (inactive) |

| Compound | max response |
| --- | --- |
| O=C(O)Cc1nn(Cc2ccc(Br)cc2F)c(=O)c2ccccc12 | -4.01% (inactive) |
| NC(=O)CC[C@@H]1NC(=O)[C@H](Cc2ccccc2)NC(=O)[C@H](Cc2ccc(O)cc2)NC(=O)[C@@H](N)CSSC[C@@H](C(=O)N2CCC[C@H]2C(=O)N[C@@H](CCCN=C(N)N)C(=O)NCC(N)=O)NC(=O)[C@H](CC(N)=O)NC1=O | -1.4% (inactive) and -14.5% (inactive) |
| CC(=O)Nc1ccc(OC(C)=O)cc1 | -5.2% (inactive) |
| CC(CNC(=O)c1cccnc1)NC(=O)c1cccnc1 (stereo not drawn) | -8.6% (inactive) |
| CC(=O)Oc1cccc(C(=O)O)c1OC(C)=O | 10.1% (inactive) |
| C[C@@H]1O[C@@H]1P(=O)(O)O | -12.6% (inactive) |
| C=C1CC[C@H](O)CC1=C/C=C1\CCC[C@]2(C)[C@@H]([C@H](C)CCCC(C)(C)O)CC[C@@H]12 | -5.02% (inactive) |
| COc1ccc(/C=C/C(=O)OCCC(C)C)cc1 | 3.66% (inactive) |
| CCC(=O)OC(OP(=O)(CCCCc1ccccc1)CC(=O)N1C[C@H](C2CCCCC2)C[C@H]1C(=O)O)C(C)C (stereo partly drawn) | 15.3% (inactive) |
| O=C(O)COc1ccc(CCNS(=O)(=O)c2ccccc2)s1 | -5.07% (inactive) |
| CC(C)(C)NCC(O)CSc1nc(-c2ccc(C(N)=O)s2)cs1 (stereo not drawn) | 20.6% (inactive) |
| NCC(O)CC(=O)O (stereo not drawn) | 10.8% (inactive) |
| O=S(=O)(O)CC(S)CS (stereo not drawn) | 3.76% (inactive) |
| CC1CCCC(C)N1NC(=O)c1ccc(Cl)c(S(N)(=O)=O)c1 (stereo not drawn) | 7.73% (inactive) |
| Cc1cccc(C)c1Nc1ncccc1C(=O)O | 11.3% (inactive) |
| FC(F)OC(Cl)C(F)(F)F (stereo not drawn) | -3.13% (inactive) |
| CCCCCCCCCCCCCCCCCCCCCC(=O)Nc1ccn([C@@H]2O[C@H](CO)[C@@H](O)[C@@H]2O)c(=O)n1 | -10.3% (inactive) |
| O=C(O)/C=C/C(=O)Nc1ccc(S(=O)(=O)Nc2nccs2)cc1 | 0.278% (inactive) |
| O=[n+]1ccn([O-])c2ccccc21 | -5.38% (inactive) |
